# Results from article PMC4336329 (PLoS ONE, 2015).
# The whole screen tested about 310,000 compounds, of which about 14,000 (4.5%) showed an effect of 50% or more. Effects have a minus sign here. Many of the other results were omitted from the sample, so strong results are more common in it than they were.
# Target: human ether-à-go-go-related gene (hERG) potassium channel (human, UniProt Q12809)
# Assay: primary screen, population patch clamp on CHO cells stably expressing hERG; higher = less effect of the substance
# 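Also: peak tail current of the secondary pulse compared with the same well before compound.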
# human ether-à-go-go-related gene (hERG) potassium channel, sequence (Q12809 whole entry, looked up): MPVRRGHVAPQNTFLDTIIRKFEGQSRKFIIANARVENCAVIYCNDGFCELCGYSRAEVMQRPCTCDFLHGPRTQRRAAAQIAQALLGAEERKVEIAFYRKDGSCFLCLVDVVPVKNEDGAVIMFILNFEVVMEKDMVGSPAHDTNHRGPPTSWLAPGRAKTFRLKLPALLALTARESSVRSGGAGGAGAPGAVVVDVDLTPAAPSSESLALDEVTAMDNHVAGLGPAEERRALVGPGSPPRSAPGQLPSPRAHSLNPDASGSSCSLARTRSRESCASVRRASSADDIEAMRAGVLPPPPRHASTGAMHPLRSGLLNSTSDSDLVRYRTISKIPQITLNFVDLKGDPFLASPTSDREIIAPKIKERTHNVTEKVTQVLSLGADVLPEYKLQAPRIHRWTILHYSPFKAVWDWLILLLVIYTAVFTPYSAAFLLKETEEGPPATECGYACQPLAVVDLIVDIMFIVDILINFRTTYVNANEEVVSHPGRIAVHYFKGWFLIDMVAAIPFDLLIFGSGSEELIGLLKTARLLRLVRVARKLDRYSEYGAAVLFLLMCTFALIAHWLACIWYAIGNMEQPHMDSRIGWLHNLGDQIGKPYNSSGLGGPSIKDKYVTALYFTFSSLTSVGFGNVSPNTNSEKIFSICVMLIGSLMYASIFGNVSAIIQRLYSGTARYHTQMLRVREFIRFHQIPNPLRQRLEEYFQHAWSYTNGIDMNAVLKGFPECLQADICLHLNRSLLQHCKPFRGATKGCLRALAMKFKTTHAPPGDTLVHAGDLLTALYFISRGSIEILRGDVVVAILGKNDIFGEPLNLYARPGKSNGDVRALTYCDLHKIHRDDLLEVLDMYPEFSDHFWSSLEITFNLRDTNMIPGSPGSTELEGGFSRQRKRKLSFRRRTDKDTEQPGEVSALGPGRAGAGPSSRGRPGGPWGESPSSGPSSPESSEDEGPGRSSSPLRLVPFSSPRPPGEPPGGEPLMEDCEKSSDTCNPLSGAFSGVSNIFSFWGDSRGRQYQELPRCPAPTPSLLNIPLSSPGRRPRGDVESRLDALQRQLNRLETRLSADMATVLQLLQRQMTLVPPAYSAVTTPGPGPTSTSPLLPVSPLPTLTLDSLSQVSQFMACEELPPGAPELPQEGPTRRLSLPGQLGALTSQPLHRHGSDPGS
row,SMILES,"hERG current change (%, negative = inhibition) at 10uM"
1,Cc1[nH]c2ccccc2c1CCCO,10.7%
2,O=C(NCc1ccco1)c1cccc(F)c1,6.59%
3,CN(c1ccc(OCC(=O)OCC(=O)NCc2ccco2)cc1)S(=O)(=O)c1ccc2ccccc2c1,2.22%
4,N/C(Cc1ccc([N+](=O)[O-])cc1)=N\OC(=O)COc1ccc2ccccc2c1,-14.4%
5,N/C(CS(=O)(=O)c1ccc(F)cc1)=N\O,11.8%
6,COc1ccc(/C=N/Nc2nncc3ccccc23)c(OC)c1,10.7%
7,Br.CCS(=O)CCSC(=N)N (stereo not drawn),19.2%
8,COC(=O)c1cc(S(=O)(=O)NCC2CCN(CCc3ccc(OC)cc3)CC2)c[nH]1,-67%
9,CCOC(=O)C1(CCc2ccccc2)CCN(Cc2cccc3c2OCO3)CC1,-75%
10,O=C(Cn1ncc2c([nH]c3ccccc32)c1=O)NCCc1ccccc1,3.06%
11,O=S(=O)(c1cccs1)N1CCC(Cc2ccccc2)CC1,6.58%
12,COc1ccc(OCC(O)CN2CCN(c3ccc(OC)cc3)CC2)cc1.Cl (stereo not drawn),-37.7%
13,COc1cc(/C=C(\C#N)C(=O)Nc2ccc3ccccc3c2)c([N+](=O)[O-])cc1OC,8.14%
14,O=C(/C=C/c1ccco1)N1CCN(S(=O)(=O)/C=C/c2ccccc2)CC1,-45%
15,Cc1ccc(OCC(=O)Nc2ccc(CN3CCOCC3)cc2)cc1,-9.4%
16,Cc1ccc(C(=O)N2CCN(Cc3nc4sc5c(c4c(=O)[nH]3)CCCC5)CC2)cc1,-76%
17,CN(C)CCCNCC(=O)NN(c1ccccc1)c1ccccc1.O=C(O)C(=O)O,-17.4%
18,CCCCC(c1nnnn1C(C)C)N1CCN(C(=O)c2ccco2)CC1.Cl (stereo not drawn),-18.9%
19,CC1(OC(=O)C2CCCC2)C(=O)C=C2C=C(c3ccsc3)N(CCCCO)C=C2C1=O (stereo not drawn),1.16%
20,COc1cc(/C=C/C(=O)O)cc(S(=O)(=O)Nc2ccccc2SC)c1OC,15.5%
21,O=C(O)c1cc2c(s1)-c1ccccc1OC2,9.73%

row,SMILES,"hERG current change (%, negative = inhibition) at 10uM"
1,O=C(c1ccccc1)N1CC(COc2ccccc2)OC(c2cccnc2)O1 (stereo not drawn),-5.14%
2,CCN1CCN(c2nc3ccccc3nc2NS(=O)(=O)c2ccc(NC(C)=O)cc2)CC1,5.21%
3,Cc1cccc(C)c1OCc1cc(C(=O)N2CCC(c3ccccc3)CC2)no1,-1.95%
4,N#Cc1ccccc1S(=O)(=O)N1CCN(CC(=O)Nc2ccccc2C(=O)NC2CC2)CC1,-66.5%
5,CC(=O)c1ccc(OCC(O)CN2CCCC(C)C2)cc1.Cl (stereo not drawn),-1.2%
6,c1ccc(-c2nc(NCc3ccco3)c3ccccc3n2)nc1,-62.9%
7,Cc1cc(C(F)F)n2nc(C(=O)Nc3sc4c(c3C#N)CCC4)nc2n1,18.3%
8,CCOCC(=O)Nc1ccc([N+](=O)[O-])cc1C,5.75%
9,COc1cc2c(cc1NC(=O)/C=C/c1ccccc1)oc1ccccc12,18.8%
10,CCOc1ccc(S(=O)(=O)Nc2ccc(C(=O)NCC(c3ccco3)N3CCCCC3)cc2)cc1 (stereo not drawn),-25.1%
11,COc1ccc(-c2c(-c3cc(OC)cc(OC)c3)n(C)c3ccc(-c4ccc(S(N)(=O)=O)cc4)cc23)cc1,14.8%
12,O=C(O)c1ccc(COc2ccccc2/C=C2\NC(=O)N(Cc3ccccc3)C2=O)cc1,24.5%
13,COc1ccc(CNC(=O)C(c2ccco2)N(Cc2ccccc2)C(=O)Cc2cccs2)cc1 (stereo not drawn),18%
14,Br.O=C1SC(SC(=Nc2ccccc2)Nc2ccccc2)C(=O)N1c1ccccc1 (stereo not drawn),11.1%
15,COc1ccc(CCC(=O)NCCS(=O)(=O)N2CCN(c3ccccc3OC)CC2)cc1,-8.87%
16,Cc1ccc(C(=O)Nc2nc3ccccc3s2)s1,8.75%
17,Cc1cc(C(=O)Nc2ccc3c(c2)OCCO3)c(C)o1,4.25%
18,COc1cc(C)nc(N2CCCC(C(=O)Nc3ccccc3Br)C2)n1 (stereo not drawn),8.77%
19,Cc1ccc(OCC(=O)NNC(=O)CSc2ncnc3sc(C)c(C)c23)cc1,39.6%
20,CCN1C(=O)N(c2ccc(Cl)cc2)C(C)=CC1(C)C,6.6%
21,CN(CC(=O)N1CCN(c2ccccn2)CC1)S(=O)(=O)c1ccc(Br)cc1,-54.8%

row,SMILES,"hERG current change (%, negative = inhibition) at 10uM"
1,O=C(CSc1ncc(C(=O)O)n1-c1ccc(F)cc1)NCc1ccc2c(c1)OCO2,35.8%
2,COc1ccc(/C=C/CN2CCN(Cc3cccc(OC)c3)C(CCO)C2)cc1 (stereo not drawn),-51.9%
3,CCOC(=O)N1CCN(CC(O)COc2cc(C)ccc2C(C)C)CC1.Cl (stereo not drawn),-26.8%
4,COc1cccc(-n2ccnc2SCC(=O)N2CCCc3ccccc32)c1,-10%
5,O=C(NCc1ccco1)C1CCN(S(=O)(=O)N2CCOCC2)CC1,-13.1%
6,CCc1ccc2[nH]c(=O)c(C(c3nnnn3CC3CCCO3)N3CCCc4ccccc43)cc2c1 (stereo not drawn),19.8%
7,CCOC(=O)c1oc2ccccc2c1NC(=O)CN1CCOCC1,6.54%
8,Cc1cccc(NC(=S)N(CCCN2CCCC2)Cc2cccn2Cc2ccc(Cl)cc2)c1,-71.8%
9,O=C(CCN1c2ccccc2Sc2ccccc21)OCc1nnc(-c2ccccc2)o1,5.92%
10,O=C(Nc1ccnn1C1CCN(Cc2cc3ccccc3[nH]2)CC1)C1CCOC1 (stereo not drawn),-31.5%
11,COc1ccccc1N(CC(=O)N1CCCC1)S(=O)(=O)c1ccc(C)cc1,5.18%
12,O=C(CNC(=S)N(CCCN1CCOCC1)Cc1cccs1)NCc1ccccc1Cl,-54.2%
13,CC1CCCC(NC(=O)CCC(=O)c2ccc(F)cc2)C1C (stereo not drawn),8.27%
14,COc1ccc(NC(=O)C2CCCN(S(=O)(=O)c3ccc4[nH]c(=O)ccc4c3)C2)cc1 (stereo not drawn),9.08%
15,COC(=O)c1cc(S(=O)(=O)NCC2CCN(CCc3cccs3)CC2)cn1C,-49.6%
16,COc1ccc(CCNC(=O)c2cc3c(=O)n4ccccc4nc3n(CCCN3CCOCC3)c2=N)cc1OC,-75.1%
17,NC(=O)C1(N2CCCCC2)CCN(CC(=O)Nc2ccc(Oc3ccccc3)cc2)CC1,-67.8%
18,COc1ccc2c(c1)cc1n2CCN2CCCN=C12.Cl,-51.6%
19,OCCn1nc2c3ccccc3nc-2n(-c2ccccc2)c1=S,-9.49%
20,CC1(C)OCC(COC(=O)Nc2cccnc2)([N+](=O)[O-])CO1,23.8%
21,O=C(c1ccc(Cl)s1)N1CCCC1,-0.0803%

row,SMILES,"hERG current change (%, negative = inhibition) at 10uM"
1,CCCCn1c(C)csc1=Nc1cccnc1,-2.02%
2,O=S(=O)(c1ccccc1)c1nc(-c2cccs2)oc1NCCCn1ccnc1,-75.1%
3,CC(=O)c1ccc(OCC(O)CN2CCN(CC(O)COc3ccc(C(C)=O)cc3)CC2)cc1 (stereo not drawn),-39.4%
4,CSCCC1NC2(C(=O)Nc3ccc(Cl)cc32)[C@@H]2C(=O)N(C3CCCC3)C(=O)[C@H]12 (stereo partly drawn),-8.3%
5,COc1cc(/C=N\NC(=O)c2cccnc2)ccc1OC(=O)c1ccccc1Cl,-7.3%
6,O=C(Cn1nc2n(c1=O)-c1ccccc1SC2)N/N=C/c1ccncc1,-1.97%
7,O=C(COC(=O)CNC(=O)c1sc2ccccc2c1Cl)Nc1c(Cl)cc(Cl)cc1Cl,15.6%
8,CCOC(=O)CC(=O)NC1(Cc2ccc(O)cc2)CCCCC1,1.06%
9,Cc1ccc(C2C=C(c3ccccc3)Nc3ncnn32)cc1 (stereo not drawn),-64.7%
10,O=C(CO/N=C/c1ccc(Cl)cc1Cl)NNC(=O)c1ccc(Cl)cc1Cl,3.17%
11,CCOC(=O)C(Cc1ccc(OC)c([N+](=O)[O-])c1)NC(=O)CCC(=O)Nc1ccc(OC)cc1 (stereo not drawn),1.35%
12,OC(CNCc1ccccc1)c1ccccc1 (stereo not drawn),4.68%
13,Cc1ccc(C(=O)N/C(=C\c2cccc([N+](=O)[O-])c2)C(=O)NC(Cc2ccccc2)C(=O)O)cc1 (stereo not drawn),15.3%
14,CN(C)CCNc1oc(COc2cccc(Cl)c2)nc1C#N,-16.1%
15,COc1ccc(CCNCc2cc3ccc(C)cc3[nH]c2=O)cc1OC,-73.6%
16,O=c1cc[nH]c2c(C(F)(F)F)cccc12,-0.945%
17,COCCNC(=O)/C(C#N)=C/c1cccc(/C=C(\C#N)C(=O)NCCOC)c1,0.707%
18,CN(C)S(=O)(=O)c1cc(NC(=O)CSc2cccc[n+]2[O-])ccc1Cl,9.64%
19,COc1cc(Nc2ccccn2)cc(C(=O)Nc2cccc(C(F)(F)F)c2)c1,-2.6%
20,Cc1cccc(NC(=S)N(CCN(C)C)Cc2cc3cc(C)ccc3[nH]c2=O)c1,-16.5%
21,CCOP(=O)(c1ccccc1)c1nc(-c2ccc(F)cc2)oc1N1CCCCC1 (stereo not drawn),-56.6%
